Test results taken from PubChem BioAssay.

The compounds below were run against Calmodulin-1 (Homo sapiens) (UniProt P0DP23) (assay: small molecules binding calmodulin-1 with EGTA – biochemical, small-molecule microarray, Cy5-labelled CALM1, profiling panel (AID 1111;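 also: labelled calmodulin applied in Tris saline Tween buffer holding calcium plus EGTA and DTT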)). Details: Cy5-CALM1 binding fluorescence, higher = more signal.

SMILES | composite z-score
C=CCN1C(=O)[C@@]2(O[C@@H](CCO)[C@H]([Si](C)(C)c3ccc(OC)cc3)[C@H]2C)c2cc(NC(C)=O)ccc21 | 0.793
O=C1O[C@@H](c2ccccc2)[C@@H](c2ccccc2)N2[C@@H](c3ccc(O)cc3)[C@]3(C(=O)Nc4ccc(C#CCCO)cc43)[C@@H](C(=O)N3CCCCCCC3)[C@H]12 | 2.37
NC(=O)[C@]1(Cc2ccccc2)N=C(c2ccc(OCCCO)cc2)O[C@@H]1c1ccccc1 | 1.35
O=C1O[C@H](c2ccccc2)[C@H](c2ccccc2)N2[C@H]1[C@@H](C(=O)NC[C@H](O)c1ccccc1)[C@]1(C(=O)Nc3ccc(C#CC4=CCCCC4)cc31)[C@H]2c1ccc(O)cc1 | 0.784
C=C[C@H](C)[C@H](O)c1ccc(OCCO)cc1 | -0.215
O=S(=O)(NCCCO)c1ccc(Br)cc1 | 0.873
O=C1c2ccccc2[C@](Cc2ccccc2I)(C(=O)O)[C@H](c2ccc(CO)cc2)N1Cc1ccccc1C(F)(F)F | 1.08
CCOC(=O)C1=C[C@@H](C(C)(C)C)N(S(=O)(=O)c2ccc(C)cc2)[C@H]1c1ccc(Cl)c(Cl)c1 | 1.46
COCC1=C([C@H](O)CCc2ccccc2)[C@H](CO)[C@@H]2C(=O)N(Cc3ccccc3)C(=O)[C@@H]2C1 | -0.519
C[N+](C)(C)CCCC[C@@H]1NC(=O)[C@H]2C[C@@H](C(=O)O)[C@@H](c3cccc(OCCO)c3)N2C1=O | 2.16
COc1ccc([Si](C)(C)[C@H]2[C@H](CC(=O)N3CCC[C@H]3CO)O[C@@]3(C(=O)N(Cc4cccc(N5CCC5=O)c4)c4ccccc43)[C@@H]2C)cc1 | -0.105
C=CCNC(=O)[C@H]1[C@@H]2C(=O)O[C@@H](c3ccccc3)[C@@H](c3ccccc3)N2[C@@H](c2ccc(OCCO)cc2)[C@]12C(=O)N(C(=O)OCCOC)c1ccc(C#CC3(O)CCCCCC3)cc12 | 0.494
CCCCN1CC=CC23O[C@@H]4C=CCCOC(=O)C4[C@H]2C(=O)N(CCCO)[C@@H]3C1=O (stereo not given in full) | -0.479
O=C(N1CCCCC1)[C@]1(CCS(=O)(=O)c2ccccc2)N=C(c2ccc(OCCCO)cc2)O[C@@H]1c1ccccc1 | 1.91
O=C1c2ccccc2[C@@]2(Cc3ccccc3N(Cc3ccccc3)C2=O)[C@H](c2ccc(CO)cc2)N1Cc1ccccc1C(F)(F)F | -0.457
CC(C)C(=C=CC[C@H](O)c1ccccc1OCCO)CCO | -0.274
C=CCC(OC(C)=O)[C@@H]1[C@@H](N(Cc2cc3ccccc3o2)C(=O)c2ccc(C)cc2)c2cc(OCCCO)ccc2N1C(=O)c1ccc(-c2ccccc2)cc1 (stereo not given in full) | -0.259
CC(C)(C)OC(=O)CC[C@@]1(C(=O)NCC(O)CO)N=C(c2ccc(OCCCO)cc2)O[C@@H]1c1ccccc1 (stereo not given in full) | -0.0155
CCOC(=O)C1=CC[C@@H](c2cccc(Cl)c2)N(S(=O)(=O)c2ccc(C)cc2)[C@H]1c1ccc(C#N)cc1 | 1.55
COC(=O)[C@@]1(Cc2ccc(OC)cc2)[C@H]2c3cc(C(=O)N(C)C)n(Cc4ccc(OC)c(OC)c4)c3C[C@H]2CN1C(=O)c1ccccc1 | 1.8
OCCCc1cc[n+](Cc2cccc(OC(F)(F)F)c2)cc1 | 0.66
O=C1O[C@@H](c2ccccc2)[C@@H](c2ccccc2)N2[C@@H](c3ccc(O)cc3)[C@]3(C(=O)Nc4ccccc43)[C@@H](C(=O)N3CCCCCCC3)[C@H]12 | 2.86
COCCCNC(=O)[C@@]1(C)c2ccccc2C(=O)N(Cc2ccccc2)[C@H]1c1ccc(CO)cc1 | -0.652
COc1ccc([Si](C)(C)[C@H]2[C@H](CCO)O[C@@]3(C(=O)N(Cc4ccccc4)c4ccc(N5C(=O)COc6ccccc65)cc43)[C@@H]2C)cc1 | 1.44
C=C(C)[C@@H]1CC=C(C(O)C2C=CC3C(=O)N(Cc4ccccc4)C(=O)C3N2n2cnnc2)CC1 (stereo not given in full) | 0.133
C=C(CCCC)C(=O)CC[C@H](OC(=O)c1ccccc1-c1ccccc1C(=O)O)c1ccc(CO)o1 | 0.856
O=C1C2C=CC(C(O)C3CC=CCC3)N(n3cnnc3)C2C(=O)N1Cc1ccccc1 (stereo not given) | -0.292
C=CCC(OC(C)=O)[C@@H]1[C@@H](N(Cc2cc3ccccc3o2)C(=O)c2ccc(-c3ccccc3)cc2)c2cc(OCCCO)ccc2N1C(=O)Cc1ccc2ccccc2c1 (stereo not given in full) | -0.27
O=[N+]([O-])c1ccc(C[n+]2ccc(CCCO)cc2)o1 | 1.2
CC(c1ccccc1)C(O)C1C=CC2C(=O)N(Cc3ccccc3)C(=O)C2N1n1cnnc1 (stereo not given) | -0.133
